According to PubChem BioAssay (Tox21):
Results filed as inconclusive are left out. Activity calls are given as the source filed them. Unless noted, the call rests on the fitted dose curve.

Experiments:
[1] = Nuclear factor erythroid 2-related factor 2/antioxidant responsive element (Nrf2/ARE) small molecule agonists: qHTS cell viability counter screen in human keratinocytes (AID 1919968; active means well fitted curve in the direction sought with a large enough effect in the repeat runs; an effect the other way counts as inactive or inconclusive; further: nearly all actives have a fitted effect of over 55% in size)
In short: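 Stably transfected HaCaT (KeratinoSens), 1,500/well. Test agents in DMSO were applied for 23 h, 37 C/5% CO2. CellTiter-Fluor was incubated 1 h before the fluorescence read.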

[2] = Nuclear factor erythroid 2-related factor 2/antioxidant responsive element (Nrf2/ARE) small molecule agonists: luciferase reporter gene qHTS assay in human keratinocytes (AID 1919969); further: nearly all actives have a fitted effect of over 35% in size; further: potency means the concentration at half of the fitted maximal effect
[3] = molecular target: Gonadotropin-releasing hormone receptor (Homo sapiens) (UniProt P30968); test: Human gonadotropin-releasing hormone receptor (GnRHR) small molecule agonists, calcium flux assay in GnRHR-HEK293 cells (AID 1920063); further: nearly all actives have a fitted effect of over 35% in size
In short: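 Stable human GnRHR HEK293 line. 18 h plating, then calcium dye for 1 h at 37 C. Agonist-mode compound addition from DMSO stocks; fluorescence monitored 3 min.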

[4] = molecular target: KiSS-1 receptor (Homo sapiens) (UniProt Q969F8); test: Human kisspeptin (KISS1R) small molecule agonists, calcium flux assay in KISS1R-HEK293 cells (AID 1920064; active means well fitted curve in the direction sought with a large enough effect in the repeat runs; an effect the other way counts as inactive or inconclusive)
In short: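 After overnight (18 h) culture at 37 C/5% CO2, human KISS1R-HEK293 cells received calcium dye for 1 h, then test compound; emission at 540 nm (excitation 480 nm) was tracked for 3 min.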

[5] = G protein-coupled receptor (GPCR) small molecule agonists, calcium flux assay: HEK293 wild type cell line counter screen (AID 1920065)
In short: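 Following 18 h incubation at 37 C/5% CO2, plates got calcium dye for 1 h; compounds, ATP or DMSO were then pinned in and fluorescence followed kinetically (480/540 nm).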

[6] = p53 small molecule agonists, cell-based qHTS assay with human liver microsomes (AID 1963577)
In short: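 p53RE-bla cells, 4,000/well, compound added after 5 h, with human liver microsomes 0.5 mg/mL and NADPH 0.5 mg/mL final; 16 h at 37 C, then LiveBLAzer 2 h RT, fluorescence.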

[7] = p53 small molecule agonists, cell-based qHTS assay with rat liver microsomes (AID 1963578)
In short: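 p53RE-bla cells, 4,000/well, pre-incubated 5 h, then given compounds plus rat liver microsomes (0.5 mg/mL final) and NADPH (0.5 mg/mL final). Incubation 16 h at 37 C; beta-lactamase reporter read by LiveBLAzer fluorescence after 2 h at room temperature.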

[8] = p53 small molecule agonists, cell-based qHTS assay with human liver microsomes: qHTS cell viability counter screen (AID 1963579); further: nearly all actives have a fitted effect of over 45% in size
In short: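 p53RE-bla cells, 4,000/well, dosed 5 hours after plating, with human liver microsomes (0.5 mg/mL final) plus NADPH (0.5 mg/mL final), 16 hours at 37 C. Viability read as CellTiter-Glo luminescence after 30 min at room temperature.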

[9] = p53 small molecule agonists, cell-based qHTS assay with rat liver microsomes: qHTS cell viability counter screen (AID 1963580); further: nearly all actives have a fitted effect of over 45% in size
In short: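 Rat liver microsome (0.5 mg/mL final) and NADPH (0.5 mg/mL final) co-incubation with compounds for 16 h at 37 C on HCT-116 p53RE-bla cells; cytotoxicity taken from intracellular ATP luminescence.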

[10] = p53 small molecule agonists, cell-based qHTS assay: qHTS cell viability counter screen (AID 1963581); further: nearly all actives have a fitted effect of over 45% in size
In short: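 qHTS counter screen: 16 h compound exposure at 37 C of p53RE-bla HCT-116 cells (4,000 per well, seeded 5 h prior), cell viability by ATP luminescence.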

[11] = p53 small molecule agonists, cell-based qHTS assay (AID 1963582; active means well fitted activation curve with a large enough effect in the signal ratio in the repeat runs, not every such curve was filed as active; the % refers to the signal ratio)
In short: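 Measured: fluorescence from cleaved LiveBLAzer substrate. System: p53RE-bla cells, 16 h compound treatment at 37 C, 2 h substrate step at room temperature.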

[12] = molecular target: 5-hydroxytryptamine receptor 2A (Homo sapiens) (UniProt P28223); test: 5-hydroxytryptamine receptor 2A (HTR2A) small molecule antagonists, cell-based qHTS assay (AID 1963586); further: nearly all actives have a fitted effect of over 45% in size
In short: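 CHO cells stably expressing human HTR2A were plated for 18 h at 37 C, then loaded with calcium dye for 1 h. Compounds were preincubated 5 min at room temperature before DOI (4 nM solution) was added. Kinetic fluorescence was read for 3 min.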

[13] = molecular target: 5-hydroxytryptamine receptor 2A (Homo sapiens) (UniProt P28223); test: 5-hydroxytryptamine receptor 2A (HTR2A) small molecule agonists, cell-based qHTS assay (AID 1963587); further: nearly all actives have a fitted effect of over 30% in size
In short: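 Kinetic calcium-flux fluorescence (2 min, 1 sec intervals) after compound addition in agonist mode. HTR2A-CHO cells were cultured 18 h, then dye-loaded 1 h at 37 C.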

[14] = molecular target: Muscarinic acetylcholine receptor M1 (Homo sapiens) (UniProt P11229); test: Cholinergic receptor muscarinic 1 (CHRM1) small molecule antagonists, cell-based qHTS assay (AID 1963588); further: nearly all actives have a fitted effect of over 40% in size
In short: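 Compounds were tested at 15 concentrations in three independent runs. Dye-loaded CHRM1-CHO cells were exposed 5 min at room temperature before stimulation by acetylcholine added at 50nM. Intracellular calcium was read kinetically on FDSS for 3 min.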

[15] = molecular target: Muscarinic acetylcholine receptor M1 (Homo sapiens) (UniProt P11229); test: Cholinergic receptor muscarinic 1 (CHRM1) small molecule agonists, cell-based qHTS assay (AID 1963589); further: nearly all actives have a fitted effect of over 35% in size
In short: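 Kinetic fluorescence (1 s intervals) of calcium-sensitive dye in human M1 CHO cells after compound addition; cells pre-incubated 18 h at 37 C/5% CO2 and dye-loaded 1 h.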

[16] = cAMP Responsive Elements (CRE) small molecule agonists, cell-based qHTS assay (AID 1963590)
In short: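 Test agents in DMSO were incubated 3 h at 37 C/5% CO2 with CRE-bla HEK 293T cells seeded 18 h earlier; LiveBLAzer B/G FRET substrate was added and read after 2 h at room temperature.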

[17] = cAMP Responsive Elements (CRE) small molecule antagonists, cell-based qHTS assay (AID 1963591; active means well fitted inhibition curve with a large enough effect in the signal ratio in the repeat runs, not every such curve was filed as active; the % refers to the signal ratio)
In short: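 Reporter line CRE-bla HEK 293T in dialyzed-FBS DMEM; cells preincubated 18 h, treated 3 h with compound plus NKH477 (0.25 uM final); LiveBLAzer FRET, 2 h RT.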

[18] = molecular target: Beta-2 adrenergic receptor (Homo sapiens) (UniProt P07550); test: Adrenergic beta2 receptor (ADRB2) small molecule antagonists, cell-based qHTS assay (AID 1963592); further: series mostly up to about 92 µM; nearly all actives have a fitted effect of over 50% in size
In short: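 Assay format: CHO-ADRB2 cells, 18-20hr seeding at 37C/5% CO2, then compound plus 1nM isoproterenol agonist mix for 0.5hr RT. Homogeneous time-resolved fluorescence cAMP detection after 1hr, expressed as 665/615 nm ratio.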

[19] = molecular target: Beta-2 adrenergic receptor (Homo sapiens) (UniProt P07550); test: Adrenergic beta2 receptor (ADRB2) small molecule agonists, cell-based qHTS assay (AID 1963593);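 further: CHO cells stably overexpressing human ADRB2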
In short: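 CHO cells stably over-expressing ADRB2 were plated overnight at 37C, then dosed with compounds plus a stimulation mix containing 100uM IBMX and 25uM Ro-20-1724 for 0.5hr at room temperature. cAMP was measured by HTRF competition, 1hr.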

[20] = molecular target: D(2) dopamine receptor (Homo sapiens) (UniProt P14416); test: Dopamine D2 receptor (DRD2) small molecule agonists, cell-based qHTS assay (AID 1963594); further: nearly all actives have a fitted effect of over 35% in size
In short: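 cAMP accumulation in DRD2-HEK293 cells measured by HTRF after 1 h detection; compounds added 10 min before NKH477 (200nM […]) forskolin-analogue stimulation, 30 min at room temperature, with Ro20-1724 present at 0.1 mM final.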
On the % scale 0 is the no-effect control and ±100 the full control effect.

Chain of Gonadotropin-releasing hormone receptor (Homo sapiens) (P30968 whole entry, looked up): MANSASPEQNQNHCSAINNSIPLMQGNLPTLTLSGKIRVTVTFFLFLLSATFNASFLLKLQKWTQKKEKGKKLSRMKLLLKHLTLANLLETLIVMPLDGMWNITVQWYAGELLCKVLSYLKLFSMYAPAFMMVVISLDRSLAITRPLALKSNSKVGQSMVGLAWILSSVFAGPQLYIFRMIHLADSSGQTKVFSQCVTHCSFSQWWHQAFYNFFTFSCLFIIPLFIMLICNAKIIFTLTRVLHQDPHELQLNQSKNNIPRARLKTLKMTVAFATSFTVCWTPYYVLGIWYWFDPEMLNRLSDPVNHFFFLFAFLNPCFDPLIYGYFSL
Chain of Beta-2 adrenergic receptor (Homo sapiens) (P07550 whole entry, looked up): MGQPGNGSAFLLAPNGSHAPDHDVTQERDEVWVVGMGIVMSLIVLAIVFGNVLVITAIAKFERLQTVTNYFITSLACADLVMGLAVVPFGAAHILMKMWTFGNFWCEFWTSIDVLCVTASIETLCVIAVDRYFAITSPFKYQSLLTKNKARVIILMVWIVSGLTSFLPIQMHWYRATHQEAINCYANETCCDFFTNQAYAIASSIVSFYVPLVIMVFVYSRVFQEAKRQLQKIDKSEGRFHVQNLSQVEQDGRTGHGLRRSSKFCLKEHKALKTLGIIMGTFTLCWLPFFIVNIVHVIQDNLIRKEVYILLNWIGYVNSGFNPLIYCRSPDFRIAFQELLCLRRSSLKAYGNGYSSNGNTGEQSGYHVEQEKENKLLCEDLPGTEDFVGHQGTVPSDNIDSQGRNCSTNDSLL
Chain of Muscarinic acetylcholine receptor M1 (Homo sapiens) (P11229 whole entry, looked up): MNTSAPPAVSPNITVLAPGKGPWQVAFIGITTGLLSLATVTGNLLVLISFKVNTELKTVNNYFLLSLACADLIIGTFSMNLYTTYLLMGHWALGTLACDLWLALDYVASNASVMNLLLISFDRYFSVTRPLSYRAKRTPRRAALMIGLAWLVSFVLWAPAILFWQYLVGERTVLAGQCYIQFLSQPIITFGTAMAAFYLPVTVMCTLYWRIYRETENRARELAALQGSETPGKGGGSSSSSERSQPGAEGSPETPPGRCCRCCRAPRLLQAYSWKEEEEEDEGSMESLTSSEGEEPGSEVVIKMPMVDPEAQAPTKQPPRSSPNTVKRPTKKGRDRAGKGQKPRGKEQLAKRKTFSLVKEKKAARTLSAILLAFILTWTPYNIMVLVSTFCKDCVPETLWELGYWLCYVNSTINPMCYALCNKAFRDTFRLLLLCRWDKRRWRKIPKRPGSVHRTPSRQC
Chain of D(2) dopamine receptor (Homo sapiens) (P14416 whole entry, looked up): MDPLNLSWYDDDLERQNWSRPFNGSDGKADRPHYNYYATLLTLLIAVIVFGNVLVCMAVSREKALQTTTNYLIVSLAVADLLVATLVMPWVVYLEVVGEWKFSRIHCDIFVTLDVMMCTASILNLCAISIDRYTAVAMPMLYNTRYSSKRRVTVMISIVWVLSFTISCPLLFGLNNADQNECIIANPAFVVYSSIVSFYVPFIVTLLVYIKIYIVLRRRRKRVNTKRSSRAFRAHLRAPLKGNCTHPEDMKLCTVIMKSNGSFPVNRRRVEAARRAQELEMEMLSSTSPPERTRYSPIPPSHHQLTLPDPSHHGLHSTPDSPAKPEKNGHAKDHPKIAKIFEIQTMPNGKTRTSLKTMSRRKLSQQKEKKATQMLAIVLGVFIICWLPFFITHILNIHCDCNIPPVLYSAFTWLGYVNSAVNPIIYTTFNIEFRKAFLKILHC
Chain of 5-hydroxytryptamine receptor 2A (Homo sapiens) (P28223 whole entry, looked up): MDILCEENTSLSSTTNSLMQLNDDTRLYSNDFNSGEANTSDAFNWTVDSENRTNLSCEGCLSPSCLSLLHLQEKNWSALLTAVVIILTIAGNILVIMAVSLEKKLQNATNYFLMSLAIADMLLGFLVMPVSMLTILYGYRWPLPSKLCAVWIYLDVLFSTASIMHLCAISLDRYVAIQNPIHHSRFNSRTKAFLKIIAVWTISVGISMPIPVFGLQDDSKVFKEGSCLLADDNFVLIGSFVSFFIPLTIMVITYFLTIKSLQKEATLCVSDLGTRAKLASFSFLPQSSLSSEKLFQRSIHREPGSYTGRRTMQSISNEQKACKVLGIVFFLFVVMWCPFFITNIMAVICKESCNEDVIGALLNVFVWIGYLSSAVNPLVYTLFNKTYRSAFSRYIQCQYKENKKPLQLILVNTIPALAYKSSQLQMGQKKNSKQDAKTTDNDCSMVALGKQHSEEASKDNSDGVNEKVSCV
Chain of KiSS-1 receptor (Homo sapiens) (Q969F8 whole entry, looked up): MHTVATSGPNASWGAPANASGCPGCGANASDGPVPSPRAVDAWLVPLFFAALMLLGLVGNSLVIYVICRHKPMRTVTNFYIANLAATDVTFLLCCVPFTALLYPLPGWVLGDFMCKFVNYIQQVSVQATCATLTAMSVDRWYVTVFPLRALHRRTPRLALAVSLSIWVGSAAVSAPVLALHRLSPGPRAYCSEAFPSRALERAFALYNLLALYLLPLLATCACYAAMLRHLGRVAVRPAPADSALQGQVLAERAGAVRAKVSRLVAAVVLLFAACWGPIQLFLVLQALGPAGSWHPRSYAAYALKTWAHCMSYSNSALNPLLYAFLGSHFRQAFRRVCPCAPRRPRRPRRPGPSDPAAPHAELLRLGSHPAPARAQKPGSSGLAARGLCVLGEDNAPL

CC1(C)C(=O)N(Br)C(=O)N1Cl
inactive: Potency [1] | Potency [2] | Potency [3] | Potency [4] | Potency [5] | Potency [6] | Potency [7] | Potency [8] | Potency [9] | Potency [10] | Potency [11] | Potency [12] | Potency [13] | Potency [14] | Potency [15] | Potency [16] | Potency [17] | Potency [18] | Potency [19] | Potency [20]

Cc1cc(C)c(N=Nc2c(O)c(S(=O)(=O)O)cc3cc(S(=O)(=O)O)ccc23)cc1C
inactive: activity change, negative = cytotoxicity [1] -4.24% [at 8.39 µM] | activity, positive = activation [2] -2.39% [at 8.39 µM] | activity change [3] 0.758% [at 5.22 µM, hits give high values] | activation [4] 0.221% [at 6.97 µM] | activation [5] -0.909% [at 5.23 µM] | activation [6] -0.355% [at 5.99 µM] | activation [7] 0.887% [at 5.99 µM] | activity change, negative = cytotoxicity [8] 0.236% [at 5.99 µM] | activity change, negative = cytotoxicity [9] -1.53% [at 5.99 µM] | activity change, negative = cytotoxicity [10] -0.59% [at 5.99 µM] | activation [11] 0.0696% [at 5.99 µM] | activity, negative = inhibition [12] -22.1% [at 5.62 µM] | activation [13] -1.44% [at 7.02 µM] | activity, negative = inhibition [14] 26.6% [at 5.58 µM] | activation [15] -0.143% [at 6.97 µM] | activation [16] -0.168% [at 8.39 µM] | activity change, negative = inhibition [17] -0.183% [at 8.39 µM] | activity change, negative = inhibition [18] -5.6% [at 8.39 µM] | activation [19] -2.26% [at 8.39 µM] | activation [20] 4.98% [at 8.39 µM]

O=Nc1ccc(NO)cc1
active: Potency [2] 63.6 µM
inactive: Potency [1] | Potency [3] | Potency [4] | Potency [5] | Potency [6] | Potency [7] | Potency [8] | Potency [9] | Potency [10] | Potency [11] | Potency [12] | Potency [13] | Potency [14] | Potency [15] | Potency [16] | Potency [17]

Cc1cccc(N)n1
inactive: Potency [1] | Potency [2] | Potency [3] | Potency [4] | Potency [5] | Potency [6] | Potency [7] | Potency [8] | Potency [9] | Potency [10] | Potency [11] | Potency [12] | Potency [13] | Potency [14] | Potency [15] | Potency [16] | Potency [17] | Potency [18] | Potency [19] | Potency [20]

Cc1ccc(C(=O)C(=O)O)cc1C
inactive: Potency [1] | Potency [2] | Potency [3] | Potency [4] | Potency [5] | Potency [6] | Potency [7] | Potency [8] | Potency [9] | Potency [10] | Potency [11] | Potency [12] | Potency [13] | Potency [14] | Potency [15] | Potency [16] | Potency [17] | Potency [18] | Potency [19] | Potency [20]

C[Si](C)(C)Cl
inactive: Potency [1] | Potency [2] | Potency [3] | Potency [4] | Potency [5] | Potency [6] | Potency [7] | Potency [8] | Potency [9] | Potency [10] | Potency [11] | Potency [12] | Potency [13] | Potency [14] | Potency [15] | Potency [16] | Potency [17] | Potency [18] | Potency [19] | Potency [20]

CCCCCCCCCCCCCCCC
inactive: Potency [1] | Potency [2] | Potency [3] | Potency [4] | Potency [5] | Potency [6] | Potency [7] | Potency [8] | Potency [9] | Potency [10] | Potency [11] | Potency [12] | Potency [13] | Potency [14] | Potency [15] | Potency [16] | Potency [17] | Potency [18] | Potency [19] | Potency [20]
